Assay results published in PubChem BioAssay AID1851 (National Center for Advancing Translational Sciences (NCATS), 2009).
About 5,100 (32%) of roughly 16,000 compounds were called active. Inconclusive results (about 25%) are left out. Calls follow the shape of the dose curve; as a rule, active = well fitted curve in the direction sought with a large enough effect; inconclusive = small, poorly fitted or top-dose-only effect, or effect the other way; inactive = no such curve, though single readings can be large or run the other way. The list shows a part of the results.

Molecular target: Cytochrome P450 3A4 (Homo sapiens) (UniProt P08684)
Sequence (P08684 whole entry, looked up): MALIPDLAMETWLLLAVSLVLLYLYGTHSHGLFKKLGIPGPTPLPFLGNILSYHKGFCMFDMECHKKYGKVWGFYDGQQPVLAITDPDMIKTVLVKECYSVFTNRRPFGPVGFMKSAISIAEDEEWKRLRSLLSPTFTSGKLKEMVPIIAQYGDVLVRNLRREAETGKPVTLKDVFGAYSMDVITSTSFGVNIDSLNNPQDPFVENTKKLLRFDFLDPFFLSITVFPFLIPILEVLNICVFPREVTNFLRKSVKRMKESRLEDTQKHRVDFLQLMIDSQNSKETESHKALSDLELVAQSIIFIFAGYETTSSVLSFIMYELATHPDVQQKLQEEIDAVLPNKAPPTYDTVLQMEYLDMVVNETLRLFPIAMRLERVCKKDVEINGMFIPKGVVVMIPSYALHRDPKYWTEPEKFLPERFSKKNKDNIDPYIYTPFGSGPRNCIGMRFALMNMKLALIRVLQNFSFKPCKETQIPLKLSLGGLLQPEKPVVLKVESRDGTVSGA
Experiment: Cytochrome panel assay with activity outcomes
Conditions: recombinant CYP, pro-luciferin dealkylation, luminescence, p450-cyp3a4; series mostly up to 57.1 µM
% is scaled to controls: 0 for no effect and ±100 for the full control effect.

Compound | AC50 | activity, negative = inhibition
N#Cc1c(NC(=O)CCN2C(=O)c3ccccc3C2=O)oc(-c2ccccc2)c1-c1ccccc1 | 3.98 µM (active) | 
CC(C)CC(=O)N1CCN(Cc2cccc(F)c2)CC1 | inactive | 
O=C1C[C@@H](O)[C@@H](O)[C@@H]2[C@H]3C(=O)N(c4ccc(F)cc4F)C(=O)[C@@H]3CC[C@H]12 |  | -11% [at 11.4 µM] (inactive)
CN(C)CCN1C(=O)C(O)=C(C(=O)c2cc3ccccc3o2)C1c1cccc(Br)c1 (stereo not given) |  | 27.7% [at 2.29 µM] (inactive)
C=CCn1c(-c2cccn(Cc3ccccc3)c2=O)n[nH]c1=S | 12.6 µM (active) | 
CS(=O)(=O)N1CCC2(CCCN(C(c3ccccc3)c3ccccc3)C2)CC1 | 3.98 µM (active) | 
COc1ccccc1-c1nccc(NCc2cccc(C)c2)n1 | 6.31 µM (active) | 
FC(F)(F)c1ccccc1-c1cncnc1NCc1cccnc1 | 0.631 µM (active) | 
CCOc1ccc(N(C(C)C(=O)N/N=C(\C)c2cccc(NC(=O)c3ccccc3)c2)S(C)(=O)=O)cc1 (stereo not given) |  | -20.9% [at 2.29 µM] (inactive)
C[C@@H]1[C@H]2CC[C@@H]3[C@@H]4CC=C5C[C@@H](N(C)C)CC[C@]5(C)[C@@H]4CC[C@@]32CN1C |  | 8.89% [at 25.6 µM] (inactive)
Cc1nnsc1SC(C)C(=O)O (stereo not given) | inactive | 
CCOc1ccc(N2CC(C(=O)NCc3cccc(C)c3)CC2=O)cc1 (stereo not given) | 7.94 µM (active) | 
COc1ccc(-n2c(C)nn(C)c2=O)cc1 | inactive | 
Cc1sc(NC(=O)c2ccco2)c(C(c2ccncc2)N2CCOCC2)c1C (stereo not given) | 3.16 µM (active) | 
NC(=O)/C(=N\O)c1ccccc1 | inactive | 
CS(=O)(=O)N1CCC[C@@]2(CCN(c3ncccn3)C2)C1 | inactive | 
COc1cccc(NC(=O)c2oc3ccccc3c2NC(C)=O)c1 | 11.2 µM (active) | 
COc1ccc(C2=NOC(C(=O)Nc3ccc(C(C)=O)cc3)C2)cc1OC (stereo not given) | 8.91 µM (active) | 
CC(C)(C)NC[C@H](O)COc1cccc2c1CCC(=O)N2 | inactive | 
N#C/C(=C/c1cccc(C(F)(F)F)c1)c1nc(CCN2C(=O)c3ccccc3C2=O)cs1 | 5.01 µM (active) | 

Compound | AC50 | activity, negative = inhibition
Oc1ccc2ccccc2c1/C=C\c1ccc2c(Br)cc(Br)c(O)c2n1 |  | -13.3% [at 11.4 µM] (inactive)
COc1cc(N2CCOCC2)ncn1 | inactive | 
COc1cccc(-c2nccc(NC3CCNCC3)n2)c1 | inactive | 
Brc1ccc(-c2csc(N3CCC(c4ccccc4)C3)n2)cc1 (stereo not given) | inactive | 
O=C(CCCc1ccccn1)c1ccccc1 |  | -27.1% [at 11.4 µM] (inactive)
O=C(O)c1cc(=O)c2c(Cl)cc(Cl)cc2[nH]1 | inactive | 
O=C(Cn1cnc([N+](=O)[O-])n1)N/N=C/c1ccccc1O | inactive | 
CC(=O)N1CCN(C(=O)CC2OC(=O)c3ccccc32)CC1 (stereo not given) | 12.6 µM (active) | 
O=C(Nc1ccc2oc(-c3ccccc3F)nc2c1)c1ccc2c(c1)OCCO2 | 3.16 µM (active) | 
COc1cccc(-c2ccc3ncnc(N4CCN(C)CC4)c3c2)c1 | 15.8 µM (active) | 
CN(C)CCOC(=O)C1(c2ccccc2)CCOCC1 | inactive | 
CCOc1ccc(/C=N/Nc2nc(N3CCCC3)nc(N3CCCC3)n2)cc1OC | 12.6 µM (active) | 
N[C@@H](C(=O)O)c1ccc(P(=O)(O)O)cc1 | inactive | 
COCC(=O)N1CCC[C@@]2(CCN(C(=O)Nc3ccccc3)C2)C1 | inactive | 
NS(=O)(=O)c1ccc(N=Nc2c(O)c(C(=O)O)cc3ccccc23)cc1 |  | -2.48% [at 11.4 µM] (inactive)
Cc1ccc(C)c(NC(=O)Cn2c([N+](=O)[O-])cnc2C)c1 | inactive | 
O=C(O)[C@H]1CCCN(CCC=C(c2ccccc2)c2ccccc2)C1 | inactive | 
COc1ccccc1-c1nc(NC2CC2)c2ccccc2n1 | 12.6 µM (active) | 
NC([N-]/N=C/c1ccccn1)=[S]=[Fe].O=S(=O)(O)O |  | -4.8% [at 11.4 µM] (inactive)
Cc1ccccc1-c1ccc2ncnc(NC3CC3)c2c1 | 3.16 µM (active) | 

Compound | AC50 | activity, negative = inhibition
O=C(Nc1ccc(Cl)cc1C(F)(F)F)c1ccc(Cl)cc1 | inactive | 
CCC[C@@H]1C[C@@]1(CCC)C(NC(=O)c1ccco1)c1ccc(Cl)cc1 (stereo not given in full) | 12.6 µM (active) | 
Cc1cc(C(=O)Nc2c(C)n(C)n(-c3ccccc3)c2=O)c2ccccc2n1 | inactive | 
Cc1ccc(-c2cc(-c3nnc(SCC(=O)NC(C)C(C)C)n3N)c3ccccc3n2)cc1 (stereo not given) | 14.1 µM (active) | 
CC(C)C12CN3CC(C(C)C)(CN(C1)C3c1ccco1)C2=O (stereo not given) |  | -2.45% [at 2.29 µM] (inactive)
Cn1c(=O)c(-c2ccc(Cl)cc2)nc2cncnc21 | inactive | 
COCCn1c(=O)c(-c2cccs2)nc2cnc(Oc3ccc(OC)cc3)nc21 | 0.794 µM (active) | 
CCCC[C@@H]1C[C@H]1C(NC(=O)c1cccs1)c1ccc(Cl)cc1 (stereo not given in full) | 5.01 µM (active) | 
CCCCOc1ccc(C(=O)N/C(=C\c2ccc(OC)cc2)C(=O)OCc2ccco2)cc1 | 3.98 µM (active) | 
Cc1cccc(NC(=O)Cn2c(=O)n3nc(CCn4nc(C)cc4C)nc3c3ccccc32)c1 | 5.01 µM (active) | 
CN(C)c1ncc2nc(-c3ccc(F)cc3)c(=O)n(C3CC3)c2n1 | inactive | 
CCCCN(C)C(=O)c1coc(=O)c2ccccc12 | inactive | 
NS(=O)(=O)c1cc(C(=O)O)cc(N2CCCC2)c1Oc1ccccc1 | inactive | 
Cc1ccc(C)c(/C(O)=C2\C(=O)C(=O)N(Cc3cccnc3)C2c2cccnc2)c1 (stereo not given) | inactive | 
COc1ccc(NC(=O)N2CC3(CCN(S(C)(=O)=O)CC3)C2)cc1 | inactive | 
O=C(CSC1CC(=O)N(CC(c2ccccc2)c2ccccc2)C1=O)Nc1ccc(Cl)cc1 (stereo not given) | 8.91 µM (active) | 
C[C@@H](NC(=O)/C(C#N)=C/c1ccc(O)c(O)c1)c1ccccc1 | 15.8 µM (active) | 
Oc1cc2c(cc1O)[C@H](c1ccccc1)CNCC2 | inactive | 
CS(=O)(=O)Nc1c(O)ccc2c1CCC[C@H]2C1=NCCN1 | inactive | 
Cc1ccc2c(c1)N(CC(=O)NC1CCCc3ccccc31)C(=O)CO2 (stereo not given) | 7.08 µM (active) | 
